SMILES strings stand for the structures. Hit rate of the full screen: of about 360,000 compounds, about 510 (0.14%) were called active. The sample holds actives, similar compounds and a random draw of the others, so the mix is not that of the screen. Values without a mark were called inactive.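 How the source made its calls: active means mean normalized replicate activity at least 40 and at least half of replicates scoring 40 or more; inconclusive means only one of the two criteria met; inactive means mean below 40 and under half of replicates reaching 40.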

Sequence of DNA repair and recombination protein RAD54-like (Homo sapiens) (Q92698 whole entry, looked up): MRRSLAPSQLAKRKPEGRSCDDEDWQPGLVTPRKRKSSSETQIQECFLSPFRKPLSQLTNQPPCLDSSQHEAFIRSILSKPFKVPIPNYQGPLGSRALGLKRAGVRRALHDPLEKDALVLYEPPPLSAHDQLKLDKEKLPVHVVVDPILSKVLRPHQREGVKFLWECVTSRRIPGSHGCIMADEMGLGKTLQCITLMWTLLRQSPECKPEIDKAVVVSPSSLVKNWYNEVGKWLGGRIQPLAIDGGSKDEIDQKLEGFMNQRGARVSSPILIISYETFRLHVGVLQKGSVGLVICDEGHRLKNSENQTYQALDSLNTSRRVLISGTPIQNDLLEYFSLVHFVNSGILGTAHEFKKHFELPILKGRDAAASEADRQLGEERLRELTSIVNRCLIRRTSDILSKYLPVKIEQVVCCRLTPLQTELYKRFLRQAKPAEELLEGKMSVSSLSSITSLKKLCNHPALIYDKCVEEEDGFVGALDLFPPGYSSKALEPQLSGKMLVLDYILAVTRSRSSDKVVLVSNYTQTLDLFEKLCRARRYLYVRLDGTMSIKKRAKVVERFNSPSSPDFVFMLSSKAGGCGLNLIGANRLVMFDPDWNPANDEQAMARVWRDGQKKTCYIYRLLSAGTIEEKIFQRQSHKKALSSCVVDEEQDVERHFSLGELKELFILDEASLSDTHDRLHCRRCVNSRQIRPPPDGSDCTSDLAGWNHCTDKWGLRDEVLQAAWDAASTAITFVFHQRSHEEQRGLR

The assay has as its target DNA repair and recombination protein RAD54-like (Homo sapiens) (UniProt Q92698). In words: RAD54 Holliday junction migration blockers – biochemical, fluorescence, single point, primary screen (AID 602329).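 Further: 0% = median of neutral control wells and 100% = median of positive control wells; inhibitors cause a drop in the FAM fluorescence signal.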 As to conditions: RAD54 Holliday junction branch migration, FAM/BHQ fluorescence; at 10.4 µM; stronger effect = higher value.
Broadly, the inhibition is the relative decrease from the control value, in per cent. As for `N#Cc1ccccc1S(=O)(=O)N1CCN(Cc2c(O)ccc3ccccc23)CC1`, the inhibition was 1.29%.

As for `Cc1cc2oc3ccc(NCCC4CCCN4C)cc3c(=O)c2cc1C` (stereo unspecified), the inhibition is 102% (active).

Take `Cc1ccc(S(=O)(=O)Nc2ccc3c(c2)C(=O)N([C@H](C)CO)C[C@H](C)[C@H](CN(C)Cc2ccccc2)OCCCC[C@@H](C)O3)cc1`: the inhibition was 5.79%.

Take `CCCC#Cc1cnc2c(c1)C(=O)N([C@H](C)CO)C[C@@H](C)[C@@H](CN(C)C(=O)Nc1ccccc1F)O2`: the inhibition is -0.939%.

In the case of `CCN(CC)CCNc1ccc(Cl)cc1[N+](=O)[O-]`, the inhibition was 7.16%.

With `Cc1ccc(S(=O)(=O)Nc2ccc3c(c2)C(=O)N([C@H](C)CO)C[C@H](C)[C@@H](CN(C)S(=O)(=O)c2cn(C)cn2)OCCCC[C@H](C)O3)cc1`, the inhibition was 1.15%.

`C/C=C/c1ccc([C@@H]2[C@@H](CO)N(C(=O)CC)[C@H]2CN(C)C(=O)C2CC2)cc1`: the inhibition is -7.87%.

Turning to `CCNC(=O)C[C@@H]1CC[C@@H]2[C@H](COC[C@H](O)CN2S(=O)(=O)c2ccc(Oc3ccccc3)cc2)O1`, the inhibition was -6.18%.

For the molecule `C[C@@H](O)C#Cc1ccc([C@H]2[C@H](CO)N3CCCCN(C(=O)c4ccc5c(c4)OCO5)C[C@@H]23)cc1`, the inhibition is 1.48%.

For the molecule `Clc1ccc2nc(-c3ccccc3)nc(C(Cl)Cl)c2c1`, the inhibition was -6.9%.

Regarding `COC(=O)c1c(NC(=O)c2ccc(S(=O)(=O)N3CCOCC3)cc2)sc2c1CCN(C(C)C)C2`, the inhibition is 75% (active).

As for `CCCNC(=O)N(C)C[C@@H]1Oc2ncc(-c3cccc(C#N)c3)cc2C(=O)N([C@@H](C)CO)C[C@H]1C`, the inhibition is 7.71%.

`O=C(Nc1cccc(Cl)c1)c1cc([N+](=O)[O-])ccc1N1CCN(CCO)CC1`: the inhibition was -11.1%.

Consider `O=C(C[C@@H]1C[C@@H]2c3cc(NC(=O)Cc4ccncc4)ccc3O[C@@H]2[C@H](CO)O1)NCc1cccc(F)c1`, for which the inhibition was -0.719%.

Consider `C=CC(=O)Nc1ccc(Nc2ccnc(Nc3ccc(N4CCN(C)CC4)cc3)n2)cc1`, for which the inhibition is 81.2% (active).

As for `C[C@@H]1CN([C@@H](C)CO)C(=O)c2cc(NC(=O)Nc3ccc(C(F)(F)F)cc3)ccc2O[C@@H](C)CCCCO[C@H]1CN(C)C(=O)c1ccccc1`, the inhibition was -3.03%.

Consider `CC(C)NC(=O)N(C)C[C@@H]1Oc2ncc(-c3ccc(C(=O)N(C)C)cc3)cc2C(=O)N([C@H](C)CO)C[C@H]1C`, for which the inhibition is -0.445%.

Take `CC(C)CC#Cc1cnc2c(c1)C(=O)N([C@@H](C)CO)C[C@@H](C)[C@@H](CN(C)S(=O)(=O)c1cccs1)O2`: the inhibition was 12.1%.

In the case of `COC(=O)C[C@H]1CC[C@H]2[C@H](COc3ccc(NC(=O)C4CC4)cc3C(=O)N2C)O1`, the inhibition was -2.57%.

`COc1ccc(S(=O)(=O)N2CCOCC2)cc1NC(=O)c1ccc(OCC(C)C)c(OC)c1`: the inhibition was 3.95%.

Take `CCC(=O)N(C)C[C@H]1Oc2ncc(C#C[C@@H](C)O)cc2C(=O)N([C@@H](C)CO)C[C@H]1C`: the inhibition was 0.495%.
